Screening results deposited in PubChem by National Center for Advancing Translational Sciences (NCATS).
G9a block – inhibitors of human histone lysine methyltransferase G9a | Q96KQ7 | G9a H3K9 monomethylation, AlphaScreen, 2 h | Potency, µM (series often up to 102 µM), for inactives: at the top dose activity, negative = inhibition, most hits filed as inhibitors | 350,000 tested, 8.8% active | AID 504332; also: % is scaled to controls: 0 for no effect and ±100 for the full control effect; nearly all actives have a fitted effect of over 75% in size
Target sequence (Q96KQ7 913-1193 limits assumed): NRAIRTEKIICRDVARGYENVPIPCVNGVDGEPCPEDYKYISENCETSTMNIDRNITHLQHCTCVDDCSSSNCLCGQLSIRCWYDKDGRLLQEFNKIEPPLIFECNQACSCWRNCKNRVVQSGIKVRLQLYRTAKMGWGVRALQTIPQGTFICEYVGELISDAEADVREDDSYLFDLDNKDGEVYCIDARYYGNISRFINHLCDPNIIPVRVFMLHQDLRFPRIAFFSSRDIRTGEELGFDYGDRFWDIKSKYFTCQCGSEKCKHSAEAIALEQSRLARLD
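Enzyme 20 nM + cpd, 15 min RT; add b-H3K9 pep 500 nM / SAM 20 uM; 2 h RT; anti-H3K9me1 Ab 0.5 ug/mL + SA donor / anti-rabbit acceptor beads 20 ug/mL each, 10 min; AlphaScreen read.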
BAZ2B inh – inhibitors of human BAZ2B bromodomain; AlphaScreen BAZ2B-H3K14Ac peptide displacement; Q9UIF8; Potency, µM (titrated, usually from 114 µM), for inactives: at the highest dose activity change, negative = inhibition, most hits filed as inhibitors; 360,000 tested, 4.4% active; also: % is scaled to controls: 0 for no effect and ±100 for the full control effect; nearly all actives have a fitted effect of over 60% in size
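AlphaScreen displacement: compounds (up to 110uM) incubated 30 min at room temperature with a preformed 50 nM BAZ2B/50 nM biotinylated H3K14Ac peptide complex in PBS pH 7.4 with Tween-20. Donor and acceptor beads at 10 ug/mL final added, 20 min light-protected before reading.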
Sfp PPTase inh – blocks B. subtilis Sfp PPTase activity; Biochemical Sfp PPTase activity, qHTS; Potency, µM, for the others: largest response in the series, negative = inhibition, most hits filed as inhibitors; 310,000 tested, 3.5% active; AID 1490;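 also: the enzyme is Sfp with the accession as filed and its product quenches rhodamine fluorescence; 0% = enzyme reaction without inhibitor and -100% = no enzyme wells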
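Fluorescence-quenching assay: 15 nM Sfp-PPTase preincubated 15 min at room temperature with compound, then 5 uM rhodamine-CoA and 12.5 uM BHQ-2-labelled YbbR peptide added. Fluorescence (ex 525/em 598 nm) read at start and after 30 min; difference gives rate.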
JMJD2A Tudor – JMJD2A Tudor domain (human) inhibition; O75164; AlphaScreen JMJD2A-Tudor / H3K4me3 peptide binding; Potency, µM (doses to about 114 µM), without a hit: at the top dose activity change, negative = inhibition, usual class: inhibitors; 390,000 tested, 4.4% active; AID 504339; also: % is scaled to controls: 0 for no effect and ±100 for the full control effect; nearly all actives have a fitted effect of over 50% in size
HP1b binding inh – HP1-beta chromodomain-methylated histone interaction inhibition. P83916. AlphaScreen HP1-beta / biotin-H3K9me3 peptide binding. Potency, µM (series often up to 114 µM), for the others: top-dose activity change, negative = inhibition, usual class: inhibitors. 390,000 tested, 0.56% active; also: nearly all actives have a fitted effect of over 70% in size
Target sequence (P83916 whole entry, looked up): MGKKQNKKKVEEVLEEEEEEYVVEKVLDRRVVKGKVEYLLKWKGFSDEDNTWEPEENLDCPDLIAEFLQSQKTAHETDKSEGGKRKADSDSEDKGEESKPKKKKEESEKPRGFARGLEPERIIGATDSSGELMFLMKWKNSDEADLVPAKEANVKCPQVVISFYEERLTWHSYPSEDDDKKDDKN
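AlphaScreen: HP1-beta (50 nM) preformed 30 min with biotin-H3(1-18)K9me3 peptide (50 nM) in PBS pH 7.4, 0.01% Tween-20. Compound added for 30 min at RT, then streptavidin donor/nickel chelate acceptor beads (10 ug/mL) for 30 min.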
* hit, by the source's call; [ ] = remark or other dose. Only some compounds are listed: those with a hit (about 12% of all), similar ones and a draw of the others. Calls follow the shape of the dose curve; as a rule, active = well fitted curve in the direction sought with a large enough effect; inconclusive = small, poorly fitted or top-dose-only effect, or another doubt; inactive = no such curve, though single readings can be large; an effect the other way counts as inactive or inconclusive. Potency is read from the fitted curve at half-maximal effect.

`COC(=O)CN1CCC(=O)c2ccccc2S1(=O)=O` gave Sfp PPTase inh 24%, JMJD2A Tudor -6% and HP1b binding inh 32%.
For Nc1c(Cl)cc(C2=NCCn3c2c2ccccc2[n+]3[O-])cc1Cl the results were G9a block inconclusive, BAZ2B inh inconclusive, JMJD2A Tudor 3.5µM* and HP1b binding inh 45%.
Screening NC(=O)N/N=C/c1coc2ccc(O)cc2c1=O returned BAZ2B inh -16%, Sfp PPTase inh -14%, JMJD2A Tudor -15% and HP1b binding inh 52%.
For CN(C)CC(C)(C)CNC(=S)NCc1ccc2c(c1)OCO2 the results were G9a block 8.9µM*, BAZ2B inh 45µM*, Sfp PPTase inh inconclusive, JMJD2A Tudor inconclusive and HP1b binding inh inconclusive.
For O=C(c1cccc(NS(=O)(=O)c2ccc(F)c(F)c2)c1)N1CCN(C(c2ccccc2)c2ccccc2)CC1 the results were G9a block 50µM*, BAZ2B inh -5%, Sfp PPTase inh -3%, JMJD2A Tudor -34%[57.1 µM] and HP1b binding inh 15%.
For C=CCOC(=O)N[C@H](/C(C(=O)OC)=C(\C)NCc1ccccc1)c1cccc(OC)c1 the results were Sfp PPTase inh -16%.
For COc1cc(NS(=O)(=O)c2ccc(C)c(C)c2)c(OC)cc1Cl the results were G9a block inconclusive, BAZ2B inh -2%, Sfp PPTase inh 79µM*, JMJD2A Tudor -11% and HP1b binding inh 18%.
Screening N#Cc1c(SCC(=O)Nc2nccs2)sc2c(O)cc(=O)[nH]c12 returned G9a block 32µM*, BAZ2B inh 16µM*, Sfp PPTase inh 40µM*, JMJD2A Tudor -35% and HP1b binding inh -5%.
CC1(C)C2CCC(C2)C1(C)NC(=O)CN1CCCC1 (configuration not stated) was read as G9a block 5µM*, BAZ2B inh inconclusive, Sfp PPTase inh -18%, JMJD2A Tudor 28µM* and HP1b binding inh -35%.
Screening COc1ccc(C2/C(=C(\O)c3ccc4c(c3)OCCO4)C(=O)C(=O)N2Cc2cccnc2)cc1 (configuration not stated) returned G9a block -95%, BAZ2B inh -5%, Sfp PPTase inh 10%, JMJD2A Tudor 3% and HP1b binding inh 44%.
For COc1cccc(NC(=O)CN(C)C(=O)c2cc(-c3ccc(F)cc3)nc3ccccc23)c1 the results were G9a block -39%, BAZ2B inh 1%, JMJD2A Tudor inconclusive and HP1b binding inh 16%.
`O=S(=O)(c1ccc(Cl)cc1Cl)n1ccnc1` gave G9a block inconclusive, BAZ2B inh -25%, JMJD2A Tudor -8% and HP1b binding inh 16%.
`COc1cccc(Nc2nc(-c3cccc(N4C(=O)c5ccccc5C4=O)c3)cs2)c1` gave G9a block 14µM*, BAZ2B inh inconclusive, Sfp PPTase inh 15%, JMJD2A Tudor inconclusive and HP1b binding inh inconclusive.
Screening NC(=O)c1sc2nc(-c3ccccc3)ccc2c1N returned BAZ2B inh 10%, Sfp PPTase inh 13%, JMJD2A Tudor 9% and HP1b binding inh 38%.
For O=C(Cc1ccccc1)Nc1ccccc1N1CCCC1 the results were G9a block 56µM*, BAZ2B inh -35%, Sfp PPTase inh 0%, JMJD2A Tudor -30% and HP1b binding inh 12%.
Screening C=CC(C)(C)c1[nH]c2ccccc2c1C1=C(O)C(=O)C(c2c[nH]c3c(CC=C(C)C)cccc23)=C(O)C1=O returned Sfp PPTase inh -24%.
`Cc1ccc(CNC(=O)CSc2nc3ccccc3[nH]2)cc1` gave G9a block 25µM*, BAZ2B inh -20%, Sfp PPTase inh -10%, JMJD2A Tudor -12% and HP1b binding inh 54%.
Screening CC(SC(=S)N1CCOCC1)C(=O)O (configuration not stated) returned G9a block -1%[12.7 µM], BAZ2B inh 25µM*, Sfp PPTase inh 5%, JMJD2A Tudor -21% and HP1b binding inh 15%.
Screening CC(C)CO/N=C1/C[C@@H](O)[C@@H](O)[C@@H]2[C@@H]3C(=O)N(Cc4ccc5c(c4)OCO5)C(=O)[C@H]3CC[C@@H]12 returned Sfp PPTase inh -11%.
CC(C)(C)CN1CCNC[C@H]1Cc1cccc2ccccc12 was read as G9a block 2%[2.33 µM], BAZ2B inh -39%, JMJD2A Tudor -28% and HP1b binding inh 34%.
`Cc1cc(C(=O)Nc2ccc(N3CCCC3)c(Cl)c2)ccc1[N+](=O)[O-]` gave G9a block -7%[59 µM], BAZ2B inh 28µM*, Sfp PPTase inh 20%, JMJD2A Tudor 25µM* and HP1b binding inh inconclusive.
For CN(C)Cc1ccccc1-c1cncnc1NCc1ccccc1 the results were Sfp PPTase inh -17%.
Screening Cc1c(CN2CCCC(C)C2)c(O)n(CCO)c(=O)c1C#N (configuration not stated) returned BAZ2B inh -5%, Sfp PPTase inh 15%, JMJD2A Tudor 6% and HP1b binding inh 29%.
Screening CCc1cccc(-n2nnc(-c3nsc(NC(=O)c4cccs4)n3)c2C)c1 returned G9a block -12%[59 µM], BAZ2B inh -6%, JMJD2A Tudor -14% and HP1b binding inh 23%.
For Cc1cc(O)c(C(c2cccc(Cl)c2)N2CCN(c3ccccc3)CC2)c(=O)n1Cc1ccco1 (configuration not stated) the results were G9a block -50%[59 µM], BAZ2B inh -21%, JMJD2A Tudor -35% and HP1b binding inh 21%[57 µM].
`Cc1c(C(=O)O)sc(=S)n1-c1ccccc1` gave G9a block -6%, BAZ2B inh -9%, Sfp PPTase inh 24%, JMJD2A Tudor -17% and HP1b binding inh 47%.
Screening CCN(CC)c1nc(-c2ccc(C(C)(C)C)cc2)nc2ccccc12 returned G9a block 65%[59 µM], BAZ2B inh 42%, JMJD2A Tudor 41% and HP1b binding inh 71%.
N=C1/C(=C\c2ccc(OC(=O)c3ccc(F)cc3)cc2)C(=O)N=C2SC(N3CCOCC3)=NN12 was read as G9a block -9%, BAZ2B inh 45µM*, Sfp PPTase inh -20%, JMJD2A Tudor 2% and HP1b binding inh 39%.
Screening NC(=O)c1ccsc1NC(=O)COc1ccccc1 returned G9a block -34%[59 µM], BAZ2B inh -3%, Sfp PPTase inh 1%, JMJD2A Tudor 50µM* and HP1b binding inh inconclusive.
For COc1ccc(/C=C/C(=O)Nc2nc3n(n2)C(c2ccccc2)C=C(c2ccccc2)N3)cc1 (configuration not stated) the results were G9a block -9%[59 µM], BAZ2B inh -19%, JMJD2A Tudor -33% and HP1b binding inh 27%.
Screening O=C(C(NS(=O)(=O)c1cccs1)c1ccccc1)N1CCN(c2ccccc2)CC1 (configuration not stated) returned G9a block 45µM*, BAZ2B inh inconclusive, Sfp PPTase inh 2%, JMJD2A Tudor inconclusive and HP1b binding inh 4%.
